Source: PubChem BioAssay (Broad Institute)
STAT3 binder: STAT3 binders, primary screen, biochemical, small molecule microarray, single point, set 2. Signal transducer and activator of transcription 3 (Homo sapiens), P40763. His-STAT3 binding, anti-His fluorescence. calls only. 0.2% of 17,000 active;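 active = compounds whose four printed spots each show fluorescence over background unusually high for their array block, chance value under 7%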
NFkB SMM: binders of NF-kB p50 subunit, primary screen, biochemical, small molecule microarray, anti-His fluorescence; anti-His fluorescence binding; calls only; 1.3% of 17,000 active; AID 624139, 2012;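 active = spot fluorescence over background significantly raised, with a chance value under 7% in all four replicate spots of the compound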;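 note: probe protein is his-tagged human p50 processed subunit at 1 µg/ml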
Target sequence (P19838 1-433 limits assumed): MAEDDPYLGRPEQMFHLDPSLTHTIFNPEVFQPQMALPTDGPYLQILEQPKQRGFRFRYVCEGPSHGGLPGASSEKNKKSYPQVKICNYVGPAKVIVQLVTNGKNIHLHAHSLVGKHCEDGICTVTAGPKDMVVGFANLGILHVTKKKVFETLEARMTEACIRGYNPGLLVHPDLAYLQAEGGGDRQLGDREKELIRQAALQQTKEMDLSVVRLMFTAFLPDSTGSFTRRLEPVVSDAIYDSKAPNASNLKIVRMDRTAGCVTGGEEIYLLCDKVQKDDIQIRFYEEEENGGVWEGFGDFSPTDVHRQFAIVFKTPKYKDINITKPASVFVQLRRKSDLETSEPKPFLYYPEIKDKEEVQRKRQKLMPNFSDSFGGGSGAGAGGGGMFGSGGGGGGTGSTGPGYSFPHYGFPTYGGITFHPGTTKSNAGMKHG
p53 mut binder: binders of human mutant p53, primary screen, biochemical, small molecule microarray, anti-GST fluorescence | mutant tumor protein p53 (GST-tagged), Homo sapiens | small molecule microarray binding | calls only | 0.4% of 17,000 active;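 active = compounds whose four printed spots each glow above background more than chance allows, each with a p-value under 7%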
Myc binder: binders of human c-Myc, primary screen, biochemical, small molecule microarray, anti-His fluorescence | 1.5% of 17,000 active | His-c-Myc binding | calls only | Myc proto-oncogene protein (Homo sapiens), P01106;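 active = spot fluorescence over background with P-value below 7% in all four replicate spots, showing protein binding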
Of the large screens only hits and unclear results are named; the others gave an inactive call. This is a sample that favours compounds with a hit; in the whole collection about 2.1% have one here.

Cc1cc(C)nc(SC(C)C(=O)Nc2cccc3ccccc23)n1 (stereo not drawn)	none
CCC(C)c1cnc(Cc2ccccc2)c(=O)[nH]1 (stereo not drawn)	none
CC(=O)Nc1ccccc1NC(=O)COc1ccc(C(C)(C)C)cc1Br	none
COc1ccc(COC[C@]23N=C4Sc5ccc([N+](=O)[O-])cc5C(=O)N4[C@H](c4ccccc4O2)[C@H]3CO)cc1	none
COc1ccccc1CN1CCN(Cc2cccnc2)CC1	Myc binder active
Cc1nn(C(=O)Cn2cc([N+](=O)[O-])cn2)c(C)c1Br	Myc binder active
COc1ccccc1NC(=O)c1c(C)nc(Nc2nc3ccccc3o2)nc1C	none
Cc1noc(C)c1S(=O)(=O)N(C)C[C@@H]1OCCCC[C@@H](C)Oc2ccc(N(C)C)cc2C(=O)N([C@H](C)CO)C[C@H]1C	NFkB SMM active, Myc binder active
Cc1noc(C)c1NC(=O)Nc1ccc2c(c1)C(=O)N([C@@H](C)CO)C[C@H](C)[C@H](CN(C)C(=O)C1CCCCC1)OCCCC[C@H](C)O2	none
CCOC(=O)Cc1cc(=O)[nH]c(Nc2nc3ccccc3o2)n1	p53 mut binder active
CC(C)(Sc1ccc(CCN(CCCCC2CCCCC2)C(=O)NC2CCCCC2)cc1)C(=O)O	NFkB SMM active
C[C@@H]1CN([C@@H](C)CO)C(=O)Cc2cc(NC(=O)Nc3cccc4ccccc34)ccc2O[C@@H]1CN(C)Cc1ccc(C(=O)O)cc1	none
C[C@H](CO)N1C[C@H](C)[C@@H](CN(C)Cc2ccc(-c3ccccc3)cc2)Oc2ccc(NC(=O)Nc3cccc4ccccc34)cc2CC1=O	NFkB SMM active
Cc1noc(C)c1S(=O)(=O)N(C)C[C@H]1OCCCC[C@H](C)Oc2ccc(NC(=O)NC(C)C)cc2C(=O)N([C@H](C)CO)C[C@@H]1C	none
CC1Oc2c3c(c4c(-c5ccccc5)cc(=O)oc4c2C(=O)C1C)OC(C)(C)C=C3 (stereo not drawn)	NFkB SMM active
COCC1OC(OC(C)(C)C2CCC3(C)C=C(C4CCC5C4(C)CC(O)C4OC(C(C)(C)OC6OC(CO)C(O)C(O)C6NC(C)=O)CCC45C)CCC3O2)C(NC(C)=O)C(O)C1O (stereo not drawn)	NFkB SMM active, Myc binder active
COC(=O)CSc1nc(-c2cccc(C)c2)nc2c1CCCC2	none
Cn1c2ccccc2c2nnc(SCC(=O)c3ccc(Cl)cc3)nc21	Myc binder active
Cc1noc(C)c1NC(=O)Nc1ccc2c(c1)C(=O)N([C@H](C)CO)C[C@H](C)[C@H](CN(C)C(=O)C1CCCCC1)OCCCC[C@H](C)O2	STAT3 binder active
C[C@@H]1CN([C@H](C)CO)C(=O)c2cccc(NC(=O)Nc3ccc(C(F)(F)F)cc3)c2O[C@@H]1CN(C)C(=O)NC1CCCCC1	NFkB SMM active, Myc binder active
CC1CCC2(NC1)OC1CC3C4CC=C5CC(O[C@@H]6O[C@H](CO)[C@@H](O[C@@H]7O[C@@H](C)[C@H](O)[C@@H](O)[C@H]7O)[C@H](O)[C@H]6O)CCC5(C)C4CCC3(C)C1C2C (stereo partly drawn)	NFkB SMM active
Cc1noc(C)c1S(=O)(=O)N(C)C[C@H]1OCCCC[C@H](C)Oc2ccc(N(C)C)cc2C(=O)N([C@@H](C)CO)C[C@@H]1C	p53 mut binder active
COc1ccc2nc(Nc3nc(C)c(CCC(C)C)c(=O)[nH]3)nc(C)c2c1	NFkB SMM active
C=CCOC(=O)[C@H]1[C@@H]2C(=O)O[C@@H](c3ccccc3)[C@@H](c3ccccc3)N2[C@@H](c2ccc(OCCOC(=O)[C@@H]3C[C@@H]4C(=O)NCC(=O)N4[C@@H]3c3ccc(O)cc3)cc2)[C@]12C(=O)Nc1ccccc12	NFkB SMM active
C=CCOC(=O)[C@H]1[C@@H]2C(=O)O[C@@H](c3ccccc3)[C@@H](c3ccccc3)N2[C@@H](c2ccc(OCCOC(=O)[C@@H]3C[C@@H]4C(=O)N5CCC[C@H]5C(=O)N4[C@@H]3c3cccc(OCCO)c3)cc2)[C@]12C(=O)Nc1ccc(I)cc12	NFkB SMM active
[O-]/[N+](=N\OCCBr)N1CCCC1	none
C=CCOC(=O)[C@H]1[C@@H]2C(=O)O[C@@H](c3ccccc3)[C@@H](c3ccccc3)N2[C@@H](c2ccc(OCCOC(=O)[C@@H]3C[C@@H]4C(=O)N5CCC[C@H]5C(=O)N4[C@@H]3c3cccc(OCCO)c3)cc2)[C@]12C(=O)Nc1ccccc12	none
Cc1ccc(S(=O)(=O)NCCCO)cc1C(=O)O	none
